Test results from PubChem BioAssay AID686979 (National Center for Advancing Translational Sciences (NCATS), 2013).
In all, about 420,000 compounds went through this assay and about 50,000 (12%) were called active. About 26% were inconclusive and are not listed. This is one part of a sample in which actives are shown more often than they occur. Values without a mark were called inactive. Calls follow the shape of the dose curve; as a rule, active = well fitted inhibition curve with a large enough effect; inconclusive = small, poorly fitted or top-dose-only effect; inactive = flat fitted curve, though single readings scatter.

experiment: qHTS for Inhibitors of human tyrosyl-DNA phosphodiesterase 1 (TDP1): qHTS in cells in presence of CPT; conditions: chicken DT40 Tdp1-/-;hTDP1 cells + 20 nM CPT, ATP luminescence, 48 h; series mostly up to 46.2 µM; activity change, negative = growth inhibition: at the top concentration; also: nearly all actives have a fitted effect of over 55% in size
Summary of the method: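 Chicken DT40 Tdp1-/- cells stably complemented with human TDP1 were seeded at 400 cells/well in medium containing 20 nM camptothecin, exposed to pin-transferred compounds, and grown at 37 °C for at least 48 hr. Viability was read as ATP luminescence.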
% is scaled to controls: 0 for no effect and ±100 for the full control effect; potency is read from the fitted curve at half-maximal effect.

SMILES | activity change, negative = growth inhibition [%] | Potency
COCCN(C(=O)C(C)C)c1nnc(-c2ccc(C(C)(C)C)cc2)s1 | – | 20.6 µM (active)
CCOc1ccc(OCC(=O)Nc2c3c(nn2C(C)(C)C)CS(=O)(=O)C3)cc1 | 1.51 | –
COCCN1CCN(C(=O)c2cc(COc3ccc(F)cc3Cl)on2)CC1 | – | inactive
CCOc1ccccc1NC(=O)Cn1ncc2ccc([N+](=O)[O-])cc21 | -25.4 | –
Cc1ccc(C)c(C(C)NC(=O)C2CCCO2)c1 (configuration not stated) | -22.5 | –
O=C(Cc1cc(=O)[nH][nH]1)N/N=C/c1ccccc1[N+](=O)[O-] | -0.646 | –
COc1ccccc1C(=O)Nc1c(C(=O)Nc2ccc(C)cc2)oc2ccccc12 | – | 20.6 µM (active)
Cc1cc(/C=C2/SC(=O)N(CC(=O)N3CCCC3)C2=O)c(C)n1C | 10.4 | –
O=C(NN=Cc1ccc([N+](=O)[O-])cc1)C1CC1 | -7.32 | –
COc1ccc(C(C)NC(=S)NC2CCCCC2)cc1OC (configuration not stated) | -15.6 | –
Cc1oc2ccc(O)c(CN3CCCCC3)c2c1C(=O)Nc1cccc(C(F)(F)F)c1 | – | 11.6 µM (active)
COc1ccc(/C=N/NC(=O)c2ccc3c(c2)OCCO3)c(OC)c1 | 1.79 | –
Cc1ccccc1CSc1nnc(-c2ccccc2)c(=O)[nH]1 | 6.06 | –
COC(=O)COc1ccc(S(=O)(=O)Nc2ccc(NC(C)=O)cc2)cc1 | -10.2 | –
COc1cccc(NC(=O)CN(C)C(=O)Cc2ccc(Cl)cc2Cl)c1 | -14.2 | –
COc1cccc(NC(=O)c2ccccc2N(Cc2ccccc2)S(C)(=O)=O)c1 | -18.5 | –
COc1ccc(C(=O)CN2C(=O)NC3(CCc4ccccc43)C2=O)c(OC)c1 (configuration not stated) | -14.2 | –
COc1ccc(N2C(=O)CC(N3CCC(C(N)=O)CC3)C2=O)cc1 (configuration not stated) | -10.4 | –
COc1ccc(CNC(=O)C(NS(=O)(=O)c2cccc3nsnc23)C(C)C)cc1 (configuration not stated) | 7.46 | –
CC(C)OC(=O)c1c(NC(=O)c2ccco2)sc2c1CCCC2 | -1.92 | –
Cn1nccc1NS(=O)(=O)c1ccc(F)cc1 | 3.58 | –
Cc1ccccc1C(=O)NC(=S)Nc1ccc(N2CCN(C(=O)c3ccccc3)CC2)cc1 | – | 10.3 µM (active)
O=C(COC(=O)c1cccc(Cl)c1)NC(=O)NCc1ccccc1 | -2.34 | –
COc1ccc(OC(C)C(=O)Nc2cccnc2)cc1 (configuration not stated) | -18.3 | –
CCOc1ccc(N(Cc2ccccc2)C(=O)c2nc(S(C)(=O)=O)ncc2Cl)cc1 | – | 0.58 µM (active)

SMILES | activity change, negative = growth inhibition [%] | Potency
CCCC1NC(=O)NC(C)=C1C(=O)OCC (configuration not stated) | 13.2 | –
Cc1ccccc1Nc1nc(N)nc(CSc2ccccc2)n1 | 11.7 | –
CCOC(=O)C1CCN(CC(=O)Nc2ccc(OC)c(S(=O)(=O)N3CCCCC3)c2)CC1 | -23.6 | –
CC(=O)c1c(C)[nH]c(C(=O)OCC(=O)Nc2sc3c(c2C#N)CCCC3)c1C | – | 16.4 µM (active)
C/C(=N\NC(=O)COc1c(C)cccc1C)c1cccs1 | -4.87 | –
CCC(C)[C@H](NC(=O)N1c2ccccc2NC(=O)[C@@H]1C(C)C)C(=O)N[C@@H](Cc1ccccc1)C(=O)O (some centres not stated) | 10.8 | –
Cc1ccc(NC(=O)c2ccn(C(=O)Nc3ccccc3)n2)c(C)c1 | -14.8 | –
COc1ccc(S(=O)(=O)NCc2ccc(C(=O)N(C)Cc3ccco3)cc2)cc1 | -26.5 | –
O=c1[nH]n2c(=O)c3c([nH]c2c1N=Nc1ccccc1)CCC3 | 13.8 | –
Cc1nn(C(=O)c2ccoc2C)c(N)c1-c1ccccc1 | -9.59 | –
O=C(CSc1ncn[nH]1)Nc1nc2c(F)c(F)c(F)cc2s1 | -10.6 | –
CS(=O)(=O)N1CCN(C(=O)c2cc3ccccc3oc2=O)CC1 | 1.63 | –
CCCCn1c(N)c(N(CCC(C)C)C(=O)c2ccc([N+](=O)[O-])o2)c(=O)[nH]c1=O | -28.3 | –
COc1cccc(Cn2c(SCc3ccc(C(=O)N4CCC(C)CC4)cc3)nc3ccncc32)c1 | – | 11.6 µM (active)
O=C(NNC(=S)Nc1ccc(Br)cc1Cl)c1ccco1 | 1.82 | –
CCOC(=O)C(C(=O)c1ccccc1)C(c1ccccc1)c1nccc2ccccc12 (configuration not stated) | – | 20.6 µM (active)
CC(C)c1ccc(NS(=O)(=O)c2cn(C)c(=O)n(C)c2=O)cc1 | -8.08 | –
COc1ccc(S(=O)(=O)N2CCOC2CNC(=O)C(=O)NCc2ccc(F)cc2)cc1 (configuration not stated) | 0.226 | –
CN1CCN(c2ccc([N+](=O)[O-])c(Sc3nc4ccccc4[nH]3)c2)CC1 | -29.7 | –
COc1ccc(-c2c(C#Cc3ccccc3)c3ccccc3n2C)cc1 | -25.1 | –
CCN1CCc2nc3sc(C(=O)Nc4ccccc4OC(F)(F)F)c(N)c3cc2C1 | – | 16.4 µM (active)
CCOc1ccccc1NC(=O)CCc1nnc2ccc(NCc3ccco3)nn12 | -5.44 | –
COc1ccc(NC(=O)CCNS(=O)(=O)c2ccc3c(c2)c(=O)n(C)c(=O)n3C)cc1OC | 1.91 | –
Cc1oc2c(C)c3oc(=O)c(CC(=O)N[C@@H](CC(C)C)C(=O)N[C@@H](Cc4ccccc4)C(=O)O)c(C)c3cc2c1C | 0.481 | –
O=C(Nc1ccc(Br)c2cccnc12)c1ccc(Cn2cc([N+](=O)[O-])cn2)o1 | – | 16.4 µM (active)

SMILES | activity change, negative = growth inhibition [%] | Potency
CSc1ccc(NC(=O)Cn2nnnc2-c2ccccc2F)cc1 | 4.04 | –
O=C(Nc1cccc(NC(=O)c2ccccc2[N+](=O)[O-])c1)c1ccccc1Cl | -11.1 | –
COc1ccc(CNC(=O)COc2cccnc2[N+](=O)[O-])cc1 | -4.32 | –
COc1ccc(-c2sc3ccccc3c2-c2ccc(OCCN3CCOCC3)cc2)cc1 | – | 14.6 µM (active)
COc1ccc(CCNC(=O)CC2SC(=Nc3cc(C)cc(C)c3)NC2=O)cc1OC (configuration not stated) | -27.2 | –
CCOC(=O)c1nc(C)n(-c2ccc(Cl)cc2Cl)n1 | -13 | –
Cc1nn(-c2ccccc2)c2sc(C(=O)N(Cc3ccco3)C(C)C(=O)NC(C)(C)C)cc12 (configuration not stated) | – | 13 µM (active)
O=C(O)C(CCc1ccccn1)c1ccccc1 (configuration not stated) | 24.6 | –
O=C(Nc1ccccc1Br)c1cc(CN2CCCC2)on1 | -28 | –
COc1ccc(NC(=O)CSc2nnc(Cc3ccccc3)c(=O)n2N)cc1 | -9.25 | –
O=C(COC(=O)c1ccccc1SCC(=O)N1CCCC1)Nc1ccccc1OC(F)F | -0.557 | –
CCOc1ncccc1C(=O)NNC(=O)c1cccc(S(=O)(=O)Nc2ccccc2OC)c1 | -0.192 | –
Cc1cc(/C=C2\SC(=O)N(C)C2=O)c(C)n1-c1cccc(C(=O)O)c1 | -27.4 | –
O=C(NCc1ccco1)C(c1ccncc1)N(C(=O)Cn1nnc2ccccc21)c1ccccc1 (configuration not stated) | 3.69 | –
Cc1cccc(NC(=O)/C(=C\c2ccco2)NC(=O)c2ccccc2)c1 | -2.66 | –
C/C(=N\NC(=O)c1cccc([N+](=O)[O-])c1)c1cccnc1 | 3.86 | –
COc1ccc(Br)cc1C1CC(=O)Nc2c1c(C)nn2-c1nc(C)cc(C)n1 (configuration not stated) | – | 16.4 µM (active)
CC(=O)c1cc(CN2CCC(n3nccc3NC(=O)c3ccccc3Cl)CC2)cs1 | 4.13 | –
O=C(Nc1cc(C(F)(F)F)ccc1Cl)c1nc2ccccc2nc1N1CCCCC1 | -28.9 | –
COc1cc(/C=C/CNC[C@H]2O[C@@H](n3cnc(C(N)=O)n3)[C@H](O)[C@@H]2O)ccc1O | -10.3 | –
COc1ccc(C2C(C(C)=O)=C(O)C(=O)N2Cc2cccnc2)cc1 (configuration not stated) | -2.63 | –
COc1ccc(CCNC(=O)COC(=O)c2cc(=O)c3ccccc3o2)cc1 | 2.28 | –
Cc1noc(C)c1-c1ccc(C(=O)NCc2ccncc2)c2occc12 | – | 9.2 µM (active)
CCOC(=O)c1cc(NC(=O)c2cccnc2)ccn1 | 1.21 | –
CC(=O)NC12CC3CC(C1)CC(C(=O)N1CCN(C(=O)c4ccco4)CC1)(C3)C2 | 2.65 | –

SMILES | activity change, negative = growth inhibition [%] | Potency
Cn1c(NCc2cccnc2)nc2cc(-c3ccc(F)cc3)sc2c1=O | -8.93 | –
COc1cc(CN(C(=O)c2ccccc2Br)c2ccccn2)cc(OC)c1OC | – | 18.4 µM (active)
COc1ccc(/C=C(/NC(=O)c2ccccc2)C(=O)Nc2cccc(C(=O)O)c2)cc1 | 2.84 | –
O=C(NCc1ccccc1Cl)C1CCC(CNc2c(N3CCCCC3)c(=O)c2=O)CC1 (configuration not stated) | -0.925 | –
Fc1ccc(CN2CCc3nc(Nc4ccccc4)ncc3C2)cc1F | – | 11.6 µM (active)
O=C(CC12CC3CC(CC(C3)C1)C2)Nc1ccc2c(c1)COC2=O | – | 13 µM (active)
O=C(NCCc1ccccn1)c1cc(-c2ccc(Cl)cc2)nc2ccccc12 | – | 13 µM (active)
O=C(CCS(=O)(=O)c1ccccc1)N(Cc1cccnc1)c1nc2c(F)cccc2s1 | – | 3.66 µM (active)
Cc1cc(=O)n2[nH]c(-c3cccc(Cl)c3)cc2n1 | – | 18.4 µM (active)
O=C(NCc1ccco1)c1ccc(NS(=O)(=O)c2cccc([N+](=O)[O-])c2)cc1 | -13.8 | –
CCc1[nH]nc(C(=O)N2CCCC(CNS(=O)(=O)c3cccs3)C2)c1C (configuration not stated) | -13.1 | –
O=C(NCc1nnnn1-c1ccc(Cl)cc1)c1ccc([N+](=O)[O-])o1 | – | 18.4 µM (active)
CN(Cc1ccccc1)C(=O)c1cccc(C(=O)N(C)Cc2ccccc2)c1 | -2.28 | –
COc1cccc(/C=C2\C=C(c3ccc(C)cc3)OC2=O)c1OC(C)=O | 8.2 | –
Cc1cc(O)c(C2(O)C(=O)Nc3ccccc32)cc1C (configuration not stated) | 5.24 | –
COc1ccccc1N1CCC(N2CCN(CC(C)(C)C)C(CCO)C2)CC1 (configuration not stated) | -28.9 | –
CC[C@]12c3[nH]c4cc(CCC(=O)N(C)C)ccc4c3CCN1C(=O)[C@@H](CC(=O)NCCCN(C)C)C[C@@H]2C(=O)N1CCN(C(=O)c2ccco2)CC1 | 1.51 | –
CN(CC(=O)Nc1c(Cl)cccc1Cl)C(=O)c1ccncc1 | 3.22 | –
O=c1ccn([C@@H]2O[C@H](COP(=O)(O)OP(=O)(O)OP(=O)(O)O)[C@@H](O)[C@H]2O)c(=O)[nH]1 | -29.6 | –
O=C(CSCc1ccccc1)Nc1ccccc1 | 20.1 | –
COC(=O)c1cccc(N(CC(=O)NCC2CCCO2)C(=O)CCC(=O)Nc2cc(C)on2)c1 (configuration not stated) | 12.7 | –
CCOCCCNC(=O)C(NC(=O)CNC(=O)c1ccccc1)c1ccc(OC)cc1 (configuration not stated) | 19.8 | –
